This experiment concerns the target T1, ETS1 (UniProt P14921).
T1 sequence: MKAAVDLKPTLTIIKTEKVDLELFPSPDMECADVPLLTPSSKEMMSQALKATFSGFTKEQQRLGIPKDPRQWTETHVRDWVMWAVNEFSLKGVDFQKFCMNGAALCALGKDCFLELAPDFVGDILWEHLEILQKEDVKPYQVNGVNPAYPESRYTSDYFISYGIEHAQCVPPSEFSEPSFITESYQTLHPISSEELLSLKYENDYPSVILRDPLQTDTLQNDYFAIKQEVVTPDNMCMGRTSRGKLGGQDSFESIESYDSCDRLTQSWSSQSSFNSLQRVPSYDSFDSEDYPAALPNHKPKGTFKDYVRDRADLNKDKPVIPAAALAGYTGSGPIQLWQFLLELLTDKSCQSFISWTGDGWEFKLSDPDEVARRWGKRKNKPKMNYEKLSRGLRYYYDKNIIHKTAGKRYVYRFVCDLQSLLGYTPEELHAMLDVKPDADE
Put plainly: ETS1 binding intensity (PBM fluorescence), ETS1 alone (arbitrary fluorescence units); higher = stronger binding. The settings on record: ETS1 concentration 1 nM; RUNX1 concentration 0 nM.
With GCGAAAAACGCGGAAATGCGGTGGCGGCGGCCCGCT, the ETS1 binding intensity is 885.

GCAGCCCAGCTTCCTGCAGACCAAAACCACAAGCAG came in with an ETS1 binding intensity of 542.

In the case of GCCGGGCACCCCGGAAGACCGCTGGGAACCGGCTTT, the ETS1 binding intensity came out at 1080.

Take TGGCAGCGGGTGCGGAAACCACAGGCCTCCAGGCTT: the ETS1 binding intensity stood at 701.

CCACCCTCCGTCCGGCCGCGACCGCGAGGAGGAAGA: the ETS1 binding intensity amounted to 948.

For the sequence TTTCAAAACCCGGAAATGACCGCCAGGCTGGCATCA, the ETS1 binding intensity came out at 7800.

For the sequence GCCAGCGGGGCTTCCGGCCCCGCAGGCAGAAGTCGA, the ETS1 binding intensity came out at 1460.

CGGCAGGGAAGCAGGAAACCGCGAGTGGAGAAAGGG: the ETS1 binding intensity stood at 1790.

With AGGCTTCCGGCCACGCCCCCTTCCCGCGGTTGCTAG, the ETS1 binding intensity worked out at 704.

Take AAGAGGAAATAAATACCAGAGTGAACCCACAAACCT: the ETS1 binding intensity was determined as 441.

The sequence CCTGTTTCCTGCCATCTGCCCTTCCTTTGTGGTCAA had an ETS1 binding intensity of 774.

Consider AGCTTGCGCAGGAAGTCTGCGGCAGGAGGGCGTCCT, for which the ETS1 binding intensity is 1920.

As for CTGCTGACCAAAACAGGATGTGGTCTACACAAAGTG, the ETS1 binding intensity was 10300.

CTGCGTTTCCTCTGAGTTTTGCATGTTGAGGTTGGA showed an ETS1 binding intensity of 462.

Consider TTCTTCACTTCCTTCTCTCCGTGGTTTCGCCATTAG, for which the ETS1 binding intensity was 513.

As to GCGATCGGAGCGGAAGTGGAGCTACCGCCACCGCCG, the ETS1 binding intensity amounted to 7540.

Turning to TGCCCTGACTTCCTGGTCCTGTGGTCAAGGATGGGG, the ETS1 binding intensity was determined as 1340.

For the sequence AAACCCTGAGTAATCGGAAGTGGTTAGGAGTGAGAG, the ETS1 binding intensity turned out to be 2190.

CAGCCGACTTCCGGGGTGGGGCTTGCTGCCGCAGAG had an ETS1 binding intensity of 1760.

In turn, CGATTCCGGAGACAGGCCCCACCGTGCGGTAAACTG returned an ETS1 binding intensity of 550.

Regarding ACAGATACAGCCTCAGGAAGTGGTTTTGTATCTCTG, the ETS1 binding intensity was 3200.

TTCAGGAAATGCAAACGGCTGCAGAGACCGCAGAGG: the ETS1 binding intensity is 499.

The sequence AGCAGGAAGTATGTTGAAAGTCATAACCACAGCAAA showed an ETS1 binding intensity of 908.

Consider TTGTCACGTCCGGCACGCCGCGAACCGCAAGGAACC, for which the ETS1 binding intensity came out at 571.

Sequence GGTTCTCTAGGGAGAGGATGTGGGTTTGTCTCTGGG returned an ETS1 binding intensity of 1820.

Sequence AAAGGCGGAAGGGGGGCAGGGAACCCACAAAACAGA had an ETS1 binding intensity of 457.

As for TCCTTTTCCGGTGGCGGCGCCGCGCGGTGAGGTTGT, the ETS1 binding intensity amounted to 754.

AAGAACCTAGAGGATGTGTGGTTTTATGTGCAGGGT yielded an ETS1 binding intensity of 710.

Sequence GGGTGCTTCCTATAAACAATGACTCATTACCGCACT yielded an ETS1 binding intensity of 425.

Take GCGGCTGAGAACACAGGATGTGGCTTTTGGCAGATG: the ETS1 binding intensity turned out to be 6080.

As to CTCTGCTTCCTGTCTTTGAATGCCTCTGTGGTTTTC, the ETS1 binding intensity is 675.

On to CCCGGGGGCAGGAAATGTCGCCTTACCCACAGCCTT, for which the ETS1 binding intensity turned out to be 2470.

In turn, TGGAGAGCACAGGAAGTGGCCCACAGCCCAGGCCAA came in with an ETS1 binding intensity of 5790.

The sequence GGTTTCGCTTCCGGGTTAGGCGGCCGCAGAAGCGTA gave an ETS1 binding intensity of 947.

GCCACATATTTCCTGTGACAACCCTGTGGTGTGGCT showed an ETS1 binding intensity of 641.

For CTCCGGCGGAAGTTGTCTCTTCGCCGCCGCCGCAGC, the ETS1 binding intensity came out at 3590.

As to GGCGCGGGCTGCTTCCGGTCTGCGGGCCTGAGGAGG, the ETS1 binding intensity was 5650.

For GGGCGCGACTTCCGGGGCGGCGGTTGCATCAGATTC, the ETS1 binding intensity amounted to 1580.

GGTTGTAAGTTCACAGGATGTGGTGTGTCCCTGTGG came in with an ETS1 binding intensity of 4130.

For GGGGCTCCGCAGGAAGTAGGGCTCCCACAACTTTGC, the ETS1 binding intensity is 2970.

(Values after the supplement of paper PMC10681739.)
